The list is not random: actives were taken first. Their share in the collection is about 1.8%.
GCN5L2 inh – GCN5L2 (KAT2A) acetyltransferase inhibition. Potency, µM (titrated, usually from 58.9 µM), without a hit: at the top dose activity change, negative = inhibition, actives largely listed as inhibitors. AID 504327. Q92830. 390,000 compounds, 0.21% hits. GCN5L2 HAT assay, ThioGlo1 CoA-SH fluorescence; also: % is scaled to controls: 0 for no effect and ±100 for the full control effect
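GCN5L2 (20 nM) in 50mM HEPES pH 7.5, 0.1mM EDTA, 0.01% Tween-20 preincubated 15 min with compounds at room temperature. Reaction started with H3(1-25) 75uM, acetyl-CoA 70uM, ThioGlo1 50uM; CoA-thiol fluorescence (Ex340/Em540) read at 0 and 20 min.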
HEK293 tox – cytotoxicity counter-screen for GLP-1 receptor inverse agonists; HEK293 cAMP-luciferase reporter cells, luminescence, 24 h; Potency, µM (top dose mostly 38.3 µM), for the others: top-dose activity change, negative = inhibition, most hits filed as inhibitors; 410,000 compounds, 0.13% hits;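 also: loss of luciferase light is scored as toxicity; % is scaled to controls: 0 for no effect and ±100 for the full control effect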
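Seeding density was 200 cells/uL; after overnight-length (12 h) culture, 23 nL compounds went on for 24 h at 37 °C. Readout used a luciferase detection reagent, luminescence taken after 12 min at room temperature.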
GLP-1R agonist – GLP-1 receptor (human) agonism; P43220; HEK293 GLP-1R CRE-luciferase, luminescence, 4-6 h; cells express a hypersensitive GLP-1R form; Potency, µM (doses to about 45.6 µM), without a hit: at the top dose activation, usual class: activators; 380,000 compounds, 0.007% hits; AID 624172; also: % of control where 0% means no effect
Target sequence (P43220 whole entry, looked up): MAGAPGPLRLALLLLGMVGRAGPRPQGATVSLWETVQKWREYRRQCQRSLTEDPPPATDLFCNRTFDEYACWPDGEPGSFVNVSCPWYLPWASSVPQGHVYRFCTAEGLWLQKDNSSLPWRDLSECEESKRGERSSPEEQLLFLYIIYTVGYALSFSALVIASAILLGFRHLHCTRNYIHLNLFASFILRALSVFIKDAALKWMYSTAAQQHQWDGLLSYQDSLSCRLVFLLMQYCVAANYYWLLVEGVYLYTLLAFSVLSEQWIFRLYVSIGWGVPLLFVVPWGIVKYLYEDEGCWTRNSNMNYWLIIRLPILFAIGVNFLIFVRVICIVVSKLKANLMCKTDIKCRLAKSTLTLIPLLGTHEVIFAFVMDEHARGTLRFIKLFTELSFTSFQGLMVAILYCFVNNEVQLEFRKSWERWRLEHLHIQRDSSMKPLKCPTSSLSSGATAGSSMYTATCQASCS
RGS4 inhibitor – inhibitors of human regulator of G protein signaling 4; P49798; Transcreener GDP fluorescence polarization, RGS4-accelerated GTP hydrolysis; Potency, µM (titrated, usually from 114 µM), for inactives: at the top dose activity change, negative = inhibition, actives largely listed as inhibitors; 390,000 compounds, 0.039% hits; also: % is scaled to controls: 0 for no effect and ±100 for the full control effect; nearly all actives have a fitted effect of over 75% in size
Target sequence (P49798 whole entry, looked up): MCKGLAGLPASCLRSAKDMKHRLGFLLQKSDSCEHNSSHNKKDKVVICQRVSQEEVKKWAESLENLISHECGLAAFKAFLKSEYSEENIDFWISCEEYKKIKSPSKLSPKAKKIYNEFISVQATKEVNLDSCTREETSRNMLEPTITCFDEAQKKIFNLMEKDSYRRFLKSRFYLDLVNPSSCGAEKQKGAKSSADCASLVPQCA
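MLSMR compounds (23 nl, pin-transferred) preincubated 10 min at room temperature with a 500nM (2x) first reagent, then RGS4 at 900nM (2x) plus Transcreener GDP mix added; fluorescence polarization (620/688 nm) read before and after 90 min at 30 °C.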
GLP1R inv ag – inverse agonists of human GLP-1 receptor; P43220; HEK293 GLP-1R CRE-luciferase, luminescence, 24 h; GLP-1R form is constitutively active; Potency, µM (doses to about 38.3 µM), inactives show top-dose activity change, negative = inhibition, most hits filed as inhibitors; 410,000 compounds, 1.6% hits; also: % is scaled to controls: 0 for no effect and ±100 for the full control effect; nearly all actives have a fitted effect of over 55% in size
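Inverse agonists were sought by their lowering of basal cAMP reporter luciferase output in HEK293 cells stably carrying constitutively active human GLP-1R, after 24 h compound treatment.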
PTHR1 agonist – PTHR1 (human) receptor agonism; Potency, µM (top dose mostly 115 µM), for the others: at the highest dose activation, actives largely listed as activators; 410,000 compounds, 0.075% hits; Q03431; HEK293 GP2 PTHR1 cells, GloSensor cAMP luminescence, 1 h; also: nearly all actives have a fitted effect of over 55% in size
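HEK-293-derived GP2 cells expressing PTHR1 and a GloSensor cAMP reporter, 3,000/well, plated overnight, given luciferin plus IBMX (each 0.5 mM as added) for 1 h at 37 °C, then compound for 1 h at 37 °C. Luminescence was read after 15 min at room temperature.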
An asterisk follows results filed as active; i = inactive; ? = inconclusive; . = no result shown; ! = not active in a repeat; [ ] = another dose, or the depositor's remark. Calls follow the shape of the dose curve; as a rule, active = well fitted curve in the direction sought with a large enough effect; inconclusive = small, poorly fitted or top-dose-only effect, or another doubt; inactive = no such curve, though single readings can be large; an effect the other way counts as inactive or inconclusive. Potency is read from the fitted curve at half-maximal effect.

SMILES	GCN5L2 inh	HEK293 tox	GLP-1R agonist	RGS4 inhibitor	GLP1R inv ag	PTHR1 agonist
[Cl-].[Cl-].[Hg+2]	0.14µM*	.	-8%	.	.	.
COC(=O)c1cn(Cc2ccc(F)cc2)c2ccccc12	.	2%	16%	.	11µM*	-47%
N#Cc1c([N+](=O)[O-])cc([N+](=O)[O-])cc1S(=O)(=O)Cc1ccccc1	14µM*	?	-37%	?	?	-29%
COc1ccc(CNCCc2c[nH]c3ccccc23)c(OC)c1OC	-4%	-15%	5%	-13%	?	-22%
CC(C)[C@@]1(NC(=O)[C@H]2C[C@H]3c4cccc5[nH]cc(c45)C[C@@H]3N(C)C2)O[C@]2(O)[C@H]3CCCN3C(=O)CN2C1=O (tested in a mixture with another compound)	.	.	4%	.	.	.
CS(=O)(=O)c1sc(C#N)c2c1C(=O)CC(c1ccccc1)C2 (stereo not given)	-4%	11µM*	-10%	?	?	-95%
CC[C@H](C)[C@H](NC(=O)[C@@H](N)Cc1ccc(O)cc1)C(=O)NCC(=O)N[C@@H](CO)C(=O)N[C@@H](CCCN=C(N)N)C(N)=O	20%	.	.	.	.	.
C[C@H]1CNC(=O)c2c(C(=O)Nc3ccc(CNC(=O)OC(C)(C)C)cc3)ncn21	.	-6%	5%	.	28%	-55%
CC(C)(O)C(=O)Nc1ccc([N+](=O)[O-])c(C(F)(F)F)c1	2%	0%	13%	-4%	-23%	-23%
CC(Oc1ccc(F)cc1)C(=O)N(CCC1=CCCCC1)c1c(N)n(Cc2ccccc2)c(=O)[nH]c1=O (stereo not given)	-5%	?	-11%	16%	11µM*	-34%
O=C(O)[C@H]1[C@H]2CN[C@H](C(=O)O)[C@H]21	-3%	.	.	6µM*	.	.
Cn1c(O)c(C=Nc2ccccc2)c(=O)n(C)c1=O	-23%	-2%	2%	11%	-11%	i
CC(C)(C)OC(=O)N(CCc1ccccc1)Cc1ccc(OCc2cccc(NC(=O)c3ccccc3)c2)cc1	.	3%	6%	7%	7.9µM*	i
c1ccc(CNc2c3c(nc4ccccc24)CCC3)cc1	-7%	?	6%	-20%	?	-84%
CN1C(=O)C(Cc2ccsc2)C(=O)N(C)C1=O	-5%	0%	-1%	-53%	0%	28µM*
CC[C@@H](C(=O)[C@@H](C)[C@@H](O)[C@H](C)CCc1ccc(C)c(O)c1C(=O)O)[C@H]1O[C@](CC)([C@H]2CC[C@](O)(CC)[C@H](C)O2)C[C@@H]1C	?	10µM*	-11%	-21%	10µM*	-55%
CC(=O)Oc1c2c(c(CC=C(C)C)c3c1C(=O)C1=CC4CC5C(C)(C)OC(C/C=C(\C)C(=O)O)(C4=O)[C@]15O3)OC(C)(CCC=C(C)C)C=C2 (stereo not given in full)	16µM*	.	.	.	.	.
Oc1ccc(Cl)cc1Sc1cc(Cl)ccc1O	.	-11%	4%	-2%	10µM*	-24%
COP(N)(=O)SC (stereo not given)	-12%	.	.	.	.	.
c1cc2n(c1)-c1c(ccc3c1OCO3)CNC2c1ccc2c(c1)OCO2 (stereo not given)	2%	-26%	0%	-10%	8.9µM*	i
CN1CCC2(CC1)c1ccccc1-c1ccccc12	.	?	-4%	18%	11µM*	-21%
O=C(Nc1ccc(Cl)c(Cl)c1)c1cccc(S(=O)(=O)NCc2cccnc2)c1	-3%	?	3%	18%	11µM*	-14%
C#C[C@]1(OC(=O)CCCCCC)CC[C@H]2C3CCC4=CC(=O)CC[C@@H]4[C@H]3CC[C@@]21C (stereo not given in full)	.	.	-4%	.	.	.
COc1cc2c(cc1OC)CN(c1ccc([N+](=O)[O-])c(C(F)(F)F)c1)CC2	17%	10µM*	-7%	-22%	7.9µM*	-36%
CCOc1cc(CNCCc2c[nH]c3ccccc23)cc(Cl)c1OC	-6%	?	2%	-15%	11µM*	-24%
SMILES	GCN5L2 inh	HEK293 tox	GLP-1R agonist	RGS4 inhibitor	GLP1R inv ag	PTHR1 agonist
CC(C)c1cccc(C(C)C)c1OC(=O)NC(=O)c1c(F)cccc1F	-10%	11%	-3%	-9%	8.9µM*	-7%
Cc1ccc(-n2sc3ccccc3c2=O)cc1	7.1µM*	10µM*	-3%	-137%	?	-29%
COc1ccc(OC)c2sc(N(CCCN(C)C)C(=O)CCS(=O)(=O)c3ccccc3)nc12	0%	10µM*	-27%	-3%	?	i
COc1cccc(OP(=O)(Nc2ccccc2)Oc2cccc(OC)c2)c1	-16%	?	7%	40%	10µM*	-31%
C=CCN1C[C@@H](C)N([C@H](c2ccc(C(=O)N(CC)CC)cc2)c2cccc(OC)c2)C[C@@H]1C	-4%	.	.	?	.	.
Cc1ccccc1-n1c(/C=C/c2ccc(N(C)C)cc2)nc2ccccc2c1=O	-6%	i	.	2%	8.9µM*	i
C[C@]12CC[C@H](O)C[C@H]1CCC1C2CC[C@]2(C)[C@@H](c3ccc(=O)oc3)C[C@H]3O[C@]132 (stereo not given in full)	1%	.	-5%	.	.	.
C=CCC1(C(C)CCC)C(=O)NC(=O)NC1=O (stereo not given)	.	.	1%[96 µM]	.	.	.
OC(Cc1cccc(Br)c1)c1ncc(-c2cccc(C(F)(F)F)c2)[nH]1 (stereo not given)	.	?	-5%	.	?	-3%
Oc1ccc(Cl)cc1	0%	5%	-3%	-2%	4%	-15%
CCN(c1ccccc1)S(=O)(=O)c1cccc(C(=O)NCc2cccnc2)c1	-13%	-26%	4%	13%	?	i
Cc1oc2ccc(O)c(CN3CCCCCC3)c2c1C(=O)Nc1cccc(Cl)c1C	-1%	-2%	.	11%	0%	?
O=C(O)CNC(=O)[C@@H](CS)Cc1ccccc1	13µM*	.	.	.	.	.
C[C@H](CO)N1C[C@H](C)[C@@H](CN(C)S(=O)(=O)c2cccs2)Oc2ccc(NC(=O)Nc3ccc(C(F)(F)F)cc3)cc2C1=O	-12%	?	-1%	-13%	8.9µM*	i
CCOC(=O)C1(CCOc2ccccc2)CCN(Cc2ccccc2OC)CC1	-15%	-20%	6%	32%	8.9µM*	-18%
CNCC[C@H](Oc1cccc2ccccc12)c1cccs1	13%	-13%	-1%	0%	11µM*	i
CN1C(=O)c2ccccc2Sc2ccc(NC(=O)c3ccc(C(F)(F)F)cc3)cc21	-5%	-3%	.	4%	7%	-28%
CCc1ccccc1N1CC(c2nc3ccccc3n2CCC2CCCCC2)CC1=O (stereo not given)	-3%	?	.	11%	?	-95%
